Shown are actives, neighbours in structure and some others; about 5.5% of the full set was active somewhere.
ELG1 DNA repair = inhibitors of ELG1-dependent DNA repair in HEK293T cells. HEK293T ELG1-luciferase reporter, luminescence, 16 h; DNA damage induced by 5-fluorouridine. Potency, µM (series often up to 46.1 µM), actives largely listed as inhibitors. 330,000 tested, 2.3% active. AID 504467; note: nearly all actives have a fitted effect of over 55% in size
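Cells (2,000 per well) received 5-fluorouridine plus test compound or DMSO and were incubated 16 hr at 37 °C, 5% CO2. Luciferase activity was read by luminescence 30 min after ONE-Glo addition; signal suppression marked inhibition of damage-induced ELG1 function.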
Giardia kill = kills Giardia lamblia. Giardia lamblia trophozoite viability. activity change, % at 7.66 µM, hits read low. 340,000 tested, 0.15% active. AID 540267; in the data active = activity change below about -80%; inconclusive = between about -30% and that limit;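 note: parasites exposed to compound for two days anaerobically before the ATP read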
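Viability, read as ATP luminescence: trophozoites at 100 cells/well, compound added, 48 hrs anaerobic at 37 deg C, then 15-30 min room-temperature development before reading.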
Sfp inh = Sfp phosphopantetheinyl transferase inhibition | Biochemical Sfp PPTase activity, qHTS | Potency, µM, hits mostly inhibitors | 310,000 tested, 3.5% active | AID 1490;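 note: the enzyme is Sfp with the accession as filed and its product quenches rhodamine fluorescence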
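Compounds were incubated with enzyme (final 15 nM) for 15 min at room temperature before substrate addition started the reaction. Fluorescence at 525 nm excitation, 598 nm emission was recorded immediately and after 30 minutes.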
Coupling enz = coupling enzyme interference in Giardia aldolase counter-screen | coupling enzyme system counterscreen, AmpLite Red fluorescence | activity change, negative = inhibition, % at 58.2 µM, hits read low | 290,000 tested, 0.67% active | AID 2472; in the data active = activity change below about -30%
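Counterscreen of the coupled detection system alone, without aldolase: glyceraldehyde-3-phosphate coupling enzymes plus AmpLite Red readout. Compounds at 57.5 uM final, 10 min RT preincubation, 20 min RT reaction, fluorescence 525/598 nm.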
A number is an active result. Unless noted, calls come from the whole dose curve; as a rule, active = well fitted curve in the direction sought with a large enough effect; inconclusive = small, poorly fitted or top-dose-only effect, or another doubt; inactive = no such curve, though single readings can be large; an effect the other way counts as inactive or inconclusive.

What do the screens show for `CC(Oc1ccc(F)cc1F)C(=O)NNC(=S)NCC1CCCO1` (stereo not given)?
ELG1 DNA repair: inactive; Giardia kill: inactive; Sfp inh: inactive

What do the screens show for `CCn1c(=O)c2ccccc2n2c(SCC(N)=O)nnc12`?
ELG1 DNA repair: inactive; Giardia kill: inactive; Sfp inh: inactive; Coupling enz: inactive

Results for C#CCCCO/N=C1/C[C@@H](O)[C@@H](O)[C@@H]2[C@H]3C(=O)N(c4ccc(F)cc4F)C(=O)[C@@H]3CC[C@@H]12 ?
Sfp inh: inactive; Coupling enz: inactive

Results for O=S(=O)(c1ccc(C(F)(F)F)cc1)N1CCN(CCc2ccccc2)CC1 ?
ELG1 DNA repair: inconclusive; Giardia kill: inactive; Sfp inh: inactive; Coupling enz: inactive

Results for C/C(=N\Nc1nc2ccccc2c(=O)n1O)c1ccco1 ?
ELG1 DNA repair: inconclusive; Giardia kill: inactive; Sfp inh: 79µM; Coupling enz: inactive

What do the screens show for `O=C(/C=C/c1ccccc1)c1ccccc1`?
ELG1 DNA repair: inconclusive; Giardia kill: inactive; Sfp inh: inconclusive; Coupling enz: inactive

What do the screens show for `c1ccc2c(Nc3ccc4c(c3)OCCO4)c3c(nc2c1)CCCC3`?
ELG1 DNA repair: inconclusive; Giardia kill: inactive; Sfp inh: 50µM; Coupling enz: inactive

What do the screens show for `COc1ccc(-c2onc3ccc(Cl)cc23)cc1`?
ELG1 DNA repair: inactive; Giardia kill: inactive; Sfp inh: 50µM; Coupling enz: inactive

How did CN(C)c1ccc(-c2cc(O)c3ncccc3c2)cc1 do in these assays?
ELG1 DNA repair: inconclusive; Giardia kill: inactive

How did Cc1nc(NC(=O)c2ccco2)sc1-c1csc(Nc2ccc(Cl)cc2Cl)n1 do in these assays?
ELG1 DNA repair: 13µM; Giardia kill: inactive; Sfp inh: inactive; Coupling enz: inactive

Results for Cc1cc(-c2ccccc2)cc(-c2ccccc2)[n+]1C ?
ELG1 DNA repair: 11.6µM; Giardia kill: inactive; Sfp inh: inactive; Coupling enz: inactive

What do the screens show for `COc1ccccc1NC(=O)c1cc(S(=O)(=O)NCc2ccccc2)ccc1F`?
ELG1 DNA repair: 16µM; Giardia kill: inactive; Sfp inh: inactive; Coupling enz: inactive

Results for COc1ccc(NC(=O)CN2CCN(Cc3ccc4c(c3)OCO4)CC2)cc1OC ?
ELG1 DNA repair: inconclusive; Giardia kill: inactive; Sfp inh: 56µM; Coupling enz: -38

What do the screens show for `O=C(Nc1ccc(N2CCOCC2)cc1)c1cccc(S(=O)(=O)N2CCCC2)c1`?
ELG1 DNA repair: inactive; Giardia kill: inactive; Sfp inh: inactive; Coupling enz: inactive

Results for COC1=CC(=O)C(C(=O)c2ccccc2)=CC1=O ?
Sfp inh: 39.8µM; Coupling enz: -67.0

Results for O=C1/C(=C\Nc2ccc(Cl)cc2)CCN1c1ncccn1 ?
ELG1 DNA repair: inconclusive; Giardia kill: inactive; Sfp inh: 89µM; Coupling enz: inactive

How did Cc1ccc(S(=O)(=O)Nc2nc(C)c(NC(=O)Nc3ccc(Cl)cc3Cl)s2)cc1 do in these assays?
ELG1 DNA repair: inactive; Giardia kill: inactive; Sfp inh: 35µM; Coupling enz: inactive

Results for COC/C=C/C1=CC2=CC(=O)C(C)(OC(=O)c3cnc4ccccc4n3)C(=O)C2=CN1C1CCCCC1 (stereo not given) ?
ELG1 DNA repair: inactive; Sfp inh: inactive; Coupling enz: inactive

Results for O=C1C2C3C=CC(C3)C2C(=O)N1c1cccc(-c2nc3ccccc3o2)c1 (stereo not given) ?
ELG1 DNA repair: inactive; Giardia kill: inactive; Sfp inh: inactive; Coupling enz: inactive

What do the screens show for `C[C@H]1[C@H](C)CC[C@]2(C=O)CC[C@]3(C)C(=CC[C@@H]4[C@@]5(C)C[C@@H](O)[C@H](O)[C@@](C)(CO)[C@@H]5CC[C@]43C)[C@H]12`?
Sfp inh: inactive; Coupling enz: inactive

What do the screens show for `O=C(NC1CCC(O)CC1)c1cc(-c2ccco2)nc2ccccc12` (stereo not given)?
ELG1 DNA repair: inactive; Giardia kill: inactive; Sfp inh: 18µM; Coupling enz: inactive

Results for CCN(CC)S(=O)(=O)c1cccc(-c2nnc(SCC(=O)c3cc(C)n(C4CC4)c3C)o2)c1 ?
ELG1 DNA repair: inconclusive; Giardia kill: inactive; Sfp inh: inactive; Coupling enz: inactive

What do the screens show for `CCCCNc1c(-c2ccc(-c3ccc(OC)cc3)c(OC)c2)nc2ccccn12`?
ELG1 DNA repair: inconclusive; Giardia kill: inactive

Results for CNc1ccc(Br)cc(C(=O)/C=C/c2cccc(OC)c2)c1=O ?
ELG1 DNA repair: inconclusive; Giardia kill: inactive; Sfp inh: 20µM; Coupling enz: inactive

Results for COc1cnc(-c2ccccn2)nc1Sc1ccccc1 ?
ELG1 DNA repair: inconclusive; Giardia kill: inactive; Sfp inh: inconclusive; Coupling enz: inactive

How did O=c1c2cc(Br)ccc2nc(-c2ccc(Cl)cc2)n1O do in these assays?
ELG1 DNA repair: inconclusive; Giardia kill: inactive; Sfp inh: inactive; Coupling enz: inactive

What do the screens show for `CN1CCc2c(sc(/N=C/c3cc(C(C)(C)C)ccc3O)c2C#N)C1`?
ELG1 DNA repair: inactive; Giardia kill: inactive; Sfp inh: 71µM; Coupling enz: inactive

Results for COC(=O)c1cc2ccc(OC)cc2c2cc(OC)c(OC)cc12 ?
ELG1 DNA repair: 13µM; Giardia kill: inactive

How did Cc1cc(C)nc(SCC(=O)c2ccc(F)cc2)n1 do in these assays?
ELG1 DNA repair: inactive; Giardia kill: inactive; Sfp inh: inactive; Coupling enz: inactive

What do the screens show for `Cc1c(C(=O)NCc2ccccn2)oc2ccc(S(=O)(=O)N3CCC4(CC3)OCCO4)cc12`?
ELG1 DNA repair: inconclusive; Giardia kill: inactive; Sfp inh: inactive; Coupling enz: inactive

What do the screens show for `Cc1cc2cc(CNC(=O)c3cccs3)ccc2n1C`?
ELG1 DNA repair: inconclusive; Giardia kill: inactive; Sfp inh: 45µM; Coupling enz: inactive

What do the screens show for `Cc1ccc2cc(CN(C(=O)c3ccco3)c3ccccc3)c(=O)[nH]c2c1`?
ELG1 DNA repair: inconclusive; Giardia kill: inactive; Sfp inh: 28µM; Coupling enz: inactive

What do the screens show for `Cc1ccc(S(=O)(=O)C2(S(=O)(=O)c3ccc(C)cc3)CC2)cc1`?
ELG1 DNA repair: 23µM; Giardia kill: inactive; Sfp inh: inactive; Coupling enz: inactive

What do the screens show for `COc1cc(NS(=O)(=O)c2ccc(NC(=S)NC(=O)c3sc4cc(F)ccc4c3Cl)cc2)nc(OC)n1`?
ELG1 DNA repair: inactive; Giardia kill: inactive; Sfp inh: 50µM; Coupling enz: inactive

Results for Cc1cccc(CCNC(=O)C2CCC(=O)N(Cc3ccccc3F)C2)n1 (stereo not given) ?
Giardia kill: inactive

What do the screens show for `O=C(Nc1cccc(-c2nc3ccccc3o2)c1)c1ccc(N2C(=O)C3C4C=CC(C4)C3C2=O)cc1` (stereo not given)?
ELG1 DNA repair: 16µM; Giardia kill: inactive; Sfp inh: inactive; Coupling enz: inactive

Results for CCOc1ccc(NC(=O)c2ccc(N3CC4CC(C3)c3cccc(=O)n3C4)c(NC(=O)CCN3CCOCC3)c2)cc1 (stereo not given) ?
ELG1 DNA repair: 7.3µM; Giardia kill: inactive; Sfp inh: inactive; Coupling enz: inactive

How did OCCNc1nc(Nc2ccccc2)nc2ccccc12 do in these assays?
ELG1 DNA repair: inactive; Giardia kill: inactive; Sfp inh: inactive; Coupling enz: inactive

How did CN1[C@H](Cc2ccccc2)C=C[C@]1(C)C(=O)NCC1CC1 do in these assays?
Sfp inh: inactive; Coupling enz: inactive

How did CC(=C/C(=O)O)/C=C/c1ccc(Cl)o1 do in these assays?
ELG1 DNA repair: inactive; Giardia kill: inactive; Sfp inh: inconclusive; Coupling enz: inactive

Assay outcomes: PubChem, National Center for Advancing Translational Sciences (NCATS)
